GLS inhibitor: qHTS for Inhibitors of Glutaminase (GLS); Glutaminase kidney isoform, mitochondrial (Homo sapiens), O94925; GLS enzymatic activity, qHTS titration; Potency, µM (titrated, usually from 45.5 µM), inactives show at the top dose activity change, negative = inhibition, most hits filed as inhibitors; 410,000 compounds, 0.21% hits; note: % is set by controls: 0 for no effect and ±100 for the full control effect
Target sequence (O94925 whole entry, looked up, canonical isoform): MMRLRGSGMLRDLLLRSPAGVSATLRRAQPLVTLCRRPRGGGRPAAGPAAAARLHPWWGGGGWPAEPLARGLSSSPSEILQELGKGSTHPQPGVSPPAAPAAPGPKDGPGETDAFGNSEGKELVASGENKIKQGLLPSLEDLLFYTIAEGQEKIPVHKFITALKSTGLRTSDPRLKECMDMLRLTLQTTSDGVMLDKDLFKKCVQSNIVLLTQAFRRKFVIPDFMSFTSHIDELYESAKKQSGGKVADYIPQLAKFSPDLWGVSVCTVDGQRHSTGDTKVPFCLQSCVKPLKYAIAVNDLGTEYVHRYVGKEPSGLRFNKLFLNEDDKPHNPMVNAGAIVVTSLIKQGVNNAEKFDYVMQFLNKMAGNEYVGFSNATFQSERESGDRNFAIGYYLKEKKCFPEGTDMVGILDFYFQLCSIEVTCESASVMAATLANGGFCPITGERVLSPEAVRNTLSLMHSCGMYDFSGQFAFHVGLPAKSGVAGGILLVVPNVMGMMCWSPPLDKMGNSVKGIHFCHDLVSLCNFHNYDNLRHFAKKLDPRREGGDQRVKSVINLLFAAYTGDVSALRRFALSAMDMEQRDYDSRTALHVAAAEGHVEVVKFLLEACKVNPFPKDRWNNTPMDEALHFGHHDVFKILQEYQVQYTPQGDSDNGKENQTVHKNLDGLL
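Two-point fluorescence kinetic (t0, 30 min RT) for hKGA; glutamate detected via glutamate oxidase–HRP–Amplex Red. Substrate: 1 mM L-glutamine solution; buffer 45 mM KH2PO4, pH 8.2.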
PTHR1 ag: qHTS for PTHR1 Agonists: Primary Screen | Parathyroid hormone/parathyroid hormone-related peptide receptor (Homo sapiens), Q03431 | 410,000 compounds, 0.075% hits | AID 743266, 2014 | HEK293 GP2 PTHR1 cells, GloSensor cAMP luminescence, 1 h | Potency, µM (doses to about 115 µM), for inactives: at the top dose activation, actives largely listed as activators; note: nearly all actives have a fitted effect of over 55% in size
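HEK-293-derived GP2 cells expressing PTHR1 and a GloSensor cAMP reporter, 3,000/well, plated overnight, given luciferin plus IBMX (each 0.5 mM as added) for 1 h at 37 °C, then compound for 1 h at 37 °C. Luminescence was read after 15 min at room temperature.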
GRP78 ERSR act: qHTS for Inducers of the Endoplasmic Reticulum Stress Response (ERSR) in Human Glioma: qHTS | U87-MG GRP78 promoter luciferase reporter, 16 h | Potency, µM, inactives show at the top dose activation, usual class: activators | 420,000 compounds, 0.02% hits; note: series mostly up to about 76 µM; % of control where 0% means no effect; nearly all actives have a fitted effect of over 35% in size
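ERSR induction read as luciferase luminescence (Bright-Glo, 10 min at room temperature) in stably transfected human U87-MG glioma cells exposed to compounds for 16 h, using GRP78 as sensor.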
GLP-1R agonist: qHTS of GLP-1 Receptor Agonists; HEK293 GLP-1R CRE-luciferase, luminescence, 4-6 h; cells express a hypersensitive GLP-1R form; Potency, µM (highest dose often 45.6 µM), for inactives: top-dose activation, hits mostly activators; 380,000 compounds, 0.007% hits; note: % of control where 0% means no effect
GLP-1R inv ag: qHTS of GLP-1 Receptor Inverse Agonists (Inhibition Mode); 410,000 compounds, 1.6% hits; Potency, µM (series often up to 38.3 µM), without a hit: top-dose activity change, negative = inhibition, hits mostly inhibitors; HEK293 GLP-1R CRE-luciferase, luminescence, 24 h; GLP-1R form is constitutively active; AID 624417, 2012; Glucagon-like peptide 1 receptor (Homo sapiens), P43220; note: % is set by controls: 0 for no effect and ±100 for the full control effect; nearly all actives have a fitted effect of over 55% in size
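Inverse agonism was detected as reduced cAMP-driven luciferase luminescence after 24 h compound treatment. The cells were HEK293 clones expressing constitutively active human GLP-1R with the reporter. Reporter-only and GPR119 cell lines served as counterscreen controls.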
ALOX12 inh: Primary qHTS assay for inhibitors of human arachidonate 12S-lipoxygenase (ALOX12): Round 2; 580,000 compounds, 1.1% hits; purified 12hLO, xylenol orange hydroperoxide absorbance; Potency, µM (doses to about 108 µM), inactives show at the top dose activity change, negative = inhibition, hits mostly inhibitors; Polyunsaturated fatty acid lipoxygenase ALOX12 (Homo sapiens), P18054; note: % is set by controls: 0 for no effect and ±100 for the full control effect
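Purified human 12hLO at 150 nM in 25 mM Hepes, 0.01% Triton X-100, pH 7.0, preincubated 15 min at room temperature with compound. Reaction started with 40 uM arachidonic acid, 30 min at room temperature. Hydroperoxide measured by Fe-xylenol orange, 573/405 nm absorbance ratio.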
* = called active by the depositor; i = inactive; ? = inconclusive; / = not tested or not shown; ! = repeats disagree; [ ] = remark or other dose. Most compounds without a hit are left out; they make up all but 2.3% or so of the library. Calls come from the whole dose curve; as a rule, active = well fitted curve in the direction sought with a large enough effect; inconclusive = small, poorly fitted or top-dose-only effect, or another doubt; inactive = no such curve, though single readings can be large; an effect the other way counts as inactive or inconclusive. Potency is the fitted concentration of half-maximal effect.

SMILES | GLS inhibitor | PTHR1 ag | GRP78 ERSR act | GLP-1R agonist | GLP-1R inv ag | ALOX12 inh
COc1ccc(NC(=O)N2CCc3c(C(=O)NCCN4CCCCCC4)cccc32)cc1 | / | / | / | / | / | 36.8%
O=C(Cc1coc2ccc3ccccc3c12)OC[C@@H]1CCCO1 | / | / | / | / | / | 4.9%
Cc1cccc(NNC(N)=S)c1 | ? | i | -1.3% | -1.3% | -0.6% | -29.7%
COc1ccc(-c2noc(CC3CCN(C(=O)C4CCN(C(=O)c5ccccc5)CC4)CC3)n2)cc1 | / | / | / | / | / | 37.1%
COc1ccc(CNCCc2ccc([N+](=O)[O-])cc2)c(OC)c1OC | -3.7% | i | -0.1% | -5.6% | ? | 7.94µM*
Oc1ccc(Nc2nc(-c3ccccc3)nc3ccccc23)cc1 | 7.94µM* | i | -4.9% | 9.6% | ? | /
Cc1noc(C)c1[S+](=O)([O-])N1CCC2OCCN(Cc3ccccc3)C(=O)C2C1 (configuration not stated) | / | / | / | / | / | 100µM*
CN(CC(=O)Nc1ccccc1C(=O)NC1CC1)Cc1ccc(F)cc1 | / | / | / | / | / | 35.0%
CN1c2ccccc2N(C)C1(C)c1cccc2ccccc12 | 7.7% | -82.1% | 4.9% | 2.8% | 19.3% | 35.5µM*
Cc1ccc(-c2cc(C(=O)N3CCN(c4ccccc4O)CC3)c3ccccc3n2)o1 | -2.8% | -17.8% | 4.4% | 4.8% | ? | ?
CCN(c1cccc(C)c1)C(CNS(=O)(=O)c1ccccc1)c1ccccc1 (configuration not stated) | 19.9% | -17.4% | / | / | ? | -11.9%
Cc1cccc(-c2nc(Nc3cccc(O)c3)c3ccccc3n2)c1 | 13.5% | -35.4% | -5.4% | -0.4% | 6.31µM* | ?
Cc1noc(C)c1C(=O)NC1CCCc2c1[nH]c1ccccc21 (configuration not stated) | / | / | / | / | / | -34.5%
Clc1ccc(N/N=C/c2ccccc2)cc1Cl | / | / | / | / | / | 2.24µM*
COc1cc(OC)c(CN2CCC(Cc3ccccc3)CC2)cc1Br | -5.3% | i | -5.2% | -6.6% | ? | 1µM*
CC(C)(CNC(=S)NCCc1ccccc1)CNC(=S)NCCc1ccccc1 | -4.3% | -38.0% | -1.7% | -3.3% | ? | 20µM*
c1csc(CNc2nc(-c3ccc4c(c3)OCO4)nc3ccccc23)c1 | / | / | -2.1% | / | / | 11.2µM*
CCOC(=O)c1cnc(-n2nc(C)cc2C)nc1NC1CCCCC1 | -1.2% | -32.5% | -3.7% | 0.2% | 1.26µM* | ?
COc1ccc(CC2CCN(C(=O)c3c(C)noc3-c3ccc4c(c3)OCO4)CC2)cc1 | / | / | / | / | / | -6.4%
Cc1ccc(S(=O)(=O)N2CCC(N3CCN(C)CC3)CC2)cc1Cl | 1.1% | -3.4% | 3.4% | 7.3% | 2.51µM* | 0.8%
Cc1ccc2nc(/C(C#N)=C/c3ccc4oc5ccccc5c4c3)[nH]c2c1 | / | / | / | / | / | -67.4%
CCC(NC(=O)c1cccc(OC)c1)c1ccccc1OC(F)F (configuration not stated) | / | / | / | / | / | 4.8%
Nc1[nH]c(C(=O)c2ccccc2)c(-c2ccc(Br)cc2)c1C(=O)c1ccc(Br)cc1 | 3.6% | i | / | 3.7% | 3.1% | ?
COc1ccccc1N1C(=O)C2CC(C)=C(C)CC2C1=O (configuration not stated) | -0.5% | i | -4.4% | -0.2% | 14.2% | 1.7%
Fc1ccc(-c2cnc([C@@H]3COCCN3Cc3c[nH]c4ccccc34)[nH]2)c(F)c1 | / | / | / | / | / | -30.8%[176 µM]
SMILES | GLS inhibitor | PTHR1 ag | GRP78 ERSR act | GLP-1R agonist | GLP-1R inv ag | ALOX12 inh
CCOC(=O)c1cnc(-n2nc(C)cc2C)nc1Nc1ccc(N(C)C)cc1 | -10.7% | -34.3% | -0.3% | 5.5% | 1.58µM* | 0.0%
Cc1cc(N2CCCCS2(=O)=O)cc(C)c1S(=O)(=O)N(C)CCc1ccncc1 | / | / | / | / | / | 8.8%
COc1ccccc1NC(=S)NCc1ccc(Cl)cc1 | -16.4% | i | -4.6% | -0.4% | ? | 11.2µM*
Cc1ccc(CNCC(O)(c2ccccc2)c2ccccc2)cc1 | -16.9% | -11.8% | -2.1% | -3.3% | ? | 0.0%
Cc1ccc2oc(C(=O)Nc3ccc(S(=O)(=O)N4CCCC(C)C4)cc3)cc(=O)c2c1 (configuration not stated) | -5.6% | i | -2.5% | / | -7.1% | -15.6%
CN(C)CCCNc1nc2sc3c(c2c(=O)n1CCc1ccccc1)CCCCC3 | -5.3% | i | -7.2% | 6.4% | 3.16µM* | ?
Cc1cc(C)n(-c2nc3c(c(=O)n(CC(N)=O)c(=O)n3C)n2Cc2ccc(F)cc2)n1 | / | / | / | / | / | 37.8%
Cc1ccc(OCC(=O)N/N=C/c2ccco2)cc1 | -1.0% | -8.5%[57.5 µM] | -0.8% | -2.7% | 4.3% | 6.7%
CC1(C)NC(=O)N(Cc2coc(-c3cccc(Cl)c3)n2)C1=O | / | / | / | / | / | -12.3%
C(=N\Nc1nc2ccccc2[nH]1)/c1c[nH]c2ccccc12 | 12.6µM* | -24.7% | ? | 13.9% | ? | ?
O=C(NC1CCCCC1)c1cc(-c2ccccc2)nc2ccccc12 | / | / | / | / | / | -23.8%
Cc1cccc(C)c1OCCCCn1c(C2CC(=O)N(c3ccc(F)cc3)C2)nc2ccccc21 (configuration not stated) | 5.8% | -16.9% | -2.6% | / | ? | 31.6µM*
Cc1ccc(C(=O)Nc2ccc(Cl)cn2)cc1 | 0.8% | -14.9%[57.5 µM] | -3.8% | -6.8% | ? | 0.6%
CCNc1nc(NC(C)C)nc(SCCOC(=O)c2ccccc2)n1 | 0.5% | -43.1% | -3.1% | ? | 10µM* | -20.3%
Cc1ccc(S(=O)(=O)Cc2ccc(C(=O)N3CCN(c4cccc(C)c4C)CC3)o2)cc1 | -0.4% | -17.9% | -5.4% | 13.1% | 5.01µM* | 2.0%[57.4 µM]
C[C@H](NC(=O)c1nc[nH]c1C(=O)NCc1ccccc1)C(=O)OC(C)(C)C | -2.3% | i | -2.5% | 2.1% | -2.9% | 12.3%
CC(C)CC1=NN2C(=N)/C(=C\c3coc4ccccc4c3=O)C(=O)N=C2S1 | 42.6% | -72.8% | -1.0% | -2.0% | 7.2% | ?
CN(C)/N=C/c1ccc(P(c2ccc(/C=N/N(C)C)o2)c2ccc(/C=N/N(C)C)o2)o1 | -6.5% | i | -3.9% | 6.3% | ? | 39.8µM*
COc1ccc(CCC(=O)N2CCC3(CC2)NC(=O)N(c2cccc(Cl)c2)N3)cc1 | / | / | / | / | / | 2µM*
Cc1ccccc1N(C)C1CN(C(=O)c2ccccn2)C1 | / | / | / | / | / | 2.8%[12.5 µM]
COc1ccccc1C(=O)Nc1ccc2oc(-c3ccc4ccccc4c3)nc2c1 | / | / | / | / | / | -1.7%
CN(CCO)c1nc2c(c(=O)n(Cc3ccc(Cl)cc3)c(=O)n2C)n1C | 8.91µM* | -37.8% | -5.0% | 19.6% | 9.5% | -3.2%
O=C(Nc1ccccc1Sc1ccccc1)c1ccccc1 | 4.2% | -8.8%[57.5 µM] | -0.8% | 5.3% | 11.2µM* | -18.8%

Compound activity (PubChem BioAssay)
